“And” between values parts separate entries of the source, which are not always exact repeats. Equal values may be shown once. In all, about 52,000 compounds went through this assay and about 1,700 (3.3%) were called active. Rule as the data show it: active = survival mostly below about 52% (no sharp cut-off); inactive = mostly above about 56%. Many of the other results were omitted from the sample, so actives are more common in it than they were. Some structures have more than one record in an assay (separate samples or runs), and their calls can disagree.
Tested on: Wild type
Experiment: growth inhibition of S. aureus wild type versus tarO mutant, primary screen, teichoic acid synthesis inhibitors, RN4220, OD600 (AID 463173)
Conditions: S. aureus RN4220 wild type/DeltatarO growth, OD600, 18 h, stronger effect = lower value, screened at 18.75 µg/mL (by protocol)

Row | SMILES | survival
1 | CC(NC(=O)C(=O)Nc1c2c(nn1-c1ccc(F)cc1)CSC2)c1ccccc1 (centres undefined) | -4% (active)
2 | O=C(Nc1ccc2c(c1)N(C1CCCC1)C(=O)c1ccccc1S2)c1ccccc1 | 75% (inactive)
3 | CCOC(=O)N1CCN(C(=O)c2cnn(-c3cccc(F)c3)c2-n2cccc2)CC1 | 81% (inactive)
4 | O=C(Cn1c(=O)nc(-c2ccccc2)c2ccccc21)NCc1ccc(F)cc1 | 68% (inactive)
5 | CCOC(=O)C1CCN(C(=O)Cn2ncc3c4ccccc4n(Cc4ccc(F)cc4)c3c2=O)CC1 | 80% (inactive)
6 | COc1cc(Cl)c(C)cc1NC(=O)c1nn(-c2ccc(C)cc2)c(=O)n(C)c1=O | 66% (inactive)
7 | CCOC(=O)c1cccc(NC(c2nnc(-c3ccccc3)o2)c2ccccc2F)c1 (centres undefined) | 87% (inactive)
8 | CCOC(=O)N1CCC2(CC1)OC(=O)C(C)=C2C(=O)NCc1cccc(OC)c1 | 131% (inactive)
9 | COc1ccc2[nH]c(=O)c(CN(C(=O)c3cccc(Cl)c3)c3ccccc3OC)cc2c1 | 81% (inactive)
10 | COc1ccccc1N1CCN(C(=O)c2ccc(CS(=O)c3ccccc3C)o2)CC1 (centres undefined) | 75% (inactive)
11 | COc1cccc(NC(=O)C2=C(C)C(=O)OC23CCN(C(C)=O)CC3)c1 | 79% (inactive)
12 | CCCn1c2ccccc2c2cnn(CC(=O)N3CCC(C(=O)OCC)CC3)c(=O)c21 | 87% (inactive)
13 | Cc1cccc(OCC(=O)N(Cc2cccc(Cl)c2)Cc2ccco2)c1C | 85% (inactive)
14 | COc1cccc(-c2cc(C(=O)Nc3cc(OC)c(OC)c(OC)c3)on2)c1 | 69% (inactive)
15 | CCOC(=O)C(C)Sc1nc(-c2ccccc2)ccc1C#N (centres undefined) | 107% (inactive) and 0% (active)
16 | Cc1ccccc1NC(=O)CSc1nnc(C)c(=O)[nH]1 | 89% (inactive)
17 | COCCCNC(=O)c1ccc2c(c1)N(Cc1ccccc1)C(=O)c1ccccc1S2 | 75% (inactive)
18 | C=C(C)CSc1nc2sc3c(c2c(=O)n1CCCC)CCCC3 | 0% (active)
19 | O=C1CCSc2ccc(S(=O)(=O)Nc3cccc(C(F)(F)F)c3)cc2N1 | -4% (active)
20 | COc1ccc(NC(=O)Nc2cccc(-c3cn4cccnc4n3)c2)cc1 | 77% (inactive)
21 | O=C(CN1CCC(NC(=O)C2CCCCC2)CC1)Nc1cccc(F)c1 | 111% (inactive)
22 | Cc1ccc2oc(-c3cc(NC(=O)c4oc5ccccc5c4C)ccc3Cl)nc2c1 | 81% (inactive)
23 | Fc1ccccc1Nc1c2c(nc3ccccc13)CCC2 | 102% (inactive)
24 | CC(=O)c1sc(NC(=O)c2c(-c3ccccc3)c(-c3ccccc3)nn(C)c2=O)nc1C | 54% (inactive)

Row | SMILES | survival
25 | Cc1cc(C)n(CCc2nc3c4ccccc4nc(SCc4ccc(F)cc4)n3n2)n1 | 85% (inactive)
26 | CCS(=O)(=O)N1CCc2cc(C(=O)NC(C)c3ccccc3)ccc21 (centres undefined) | 90% (inactive)
27 | CC(C)Sc1nc2sc3c(c2c(=O)n1-c1ccccc1)CCCC3 | -2% (active)
28 | CCCCN(CC)CCNC(=O)c1c(C)oc2ncnc(N3CCOCC3)c12 | 76% (inactive)
29 | CCc1ccc(NC(=O)N(Cc2cn(CC)c3ccccc23)C2CCCCC2)cc1 | 0% (active)
30 | O=C(Nc1ccc(C(=O)N2CCN(c3ccc(F)cc3)CC2)cc1)c1nsc2ccccc12 | 55% (inactive)
31 | CCOc1ccc(C(=O)Nc2ccc(-n3nncc3-c3ccccc3)cc2)cc1OCC | 135% (inactive)
32 | CCOC(=O)CSc1nc2ccccc2c(=O)n1CCc1ccc(OC)c(OC)c1 | 124% (inactive)
33 | Cc1ccccc1Cn1c(-c2cccs2)nc2ccccc21 | 26% (active)
34 | COc1cccc(-c2ccc3c(N)c(C(=O)c4ccc(Br)cc4)sc3n2)c1 | 38% (inactive)
35 | COc1ccc(OC)c(CNc2ncc(-c3ccc(Cl)cc3)n2C)c1 | 34% (inactive)
36 | CCN1/C(=C\C=C2C(=O)OC(C)(C)OC2=O)Sc2ccccc21 | 94% (inactive)
37 | Cc1cn2c(=O)cc(COC(=O)COc3ccc(F)cc3)nc2s1 | 81% (inactive)
38 | CCOc1ccc(CNS(=O)(=O)c2ccc3c(c2)CC(C)N3C(C)=O)cc1OC (centres undefined) | 70% (inactive)
39 | Cc1nn2c(-c3ccccc3)cc(-c3ccccc3)nc2c1-c1ccc(Cl)cc1 | 86% (inactive)
40 | Cc1cc(NC(=O)COCc2cc(-c3ccc(F)cc3)on2)ccc1Br | 82% (inactive)
41 | Cc1ccc(N(C)S(=O)(=O)c2c(-c3ccccc3)csc2C(=O)O)cc1 | 61% (inactive)
42 | CC(C)NC(=O)CSc1cn(CC(=O)N2CCCCCC2)c2ccccc12 | 95% (inactive)
43 | Cc1cccc(N2CCN(C(=O)Cc3c(C(=O)O)c(C)cn3C)CC2)c1C | 70% (inactive)
44 | Cc1cccc(NC(=O)c2c(NC(=O)C(F)(F)F)sc3c2CCCCC3)c1 | -3% (active)
45 | CC1=C(C(=O)Nc2ccccc2)C(c2ccc(C)o2)NC(=S)N1 (centres undefined) | 109% (inactive)
46 | CCOC(=O)c1ccc(NC(=O)c2c(NCc3cc(OC)c(OC)cc3OC)sc3c2CCCC3)cc1 | 85% (inactive)
47 | CC(C)CCOc1ccc(Cn2c(=O)oc3ccccc32)cc1 | 121% (inactive)
48 | Cc1ccc(NC(=O)c2cc(-c3ccc4c(c3)OCO4)on2)cc1 | 105% (inactive)

Row | SMILES | survival
49 | CCOC(=O)c1noc2ncn(CC(=O)Nc3ccccc3OC)c(=O)c12 | 133% (inactive)
50 | Cc1ccc(CNC(=O)CCCCCn2c(=O)c3sccc3n(CC(=O)N(C)c3ccccc3)c2=O)cc1 | 83% (inactive)
51 | CCC(C)NC(=O)CCC(=O)N1Cc2ccccc2Oc2ncccc21 (centres undefined) | 121% (inactive)
52 | CC(C)(C)OC(=O)N1CCC(c2c(C(=O)N3CCN(c4ncccn4)CC3)cnn2-c2ccccc2)CC1 | 87% (inactive)
53 | O=C(Nc1c(C(=O)N2CCN(c3ccccc3)CC2)oc2ccccc12)c1ccco1 | 10% (active)
54 | Cc1ccc(-c2nc(NC(=O)CSc3ncnc4sc5c(c34)CCC(C)C5)ns2)cc1 (centres undefined) | 75% (inactive)
55 | CCC(CO)NC(=O)C(=O)Nc1c2c(nn1-c1ccc(F)cc1)CSC2 (centres undefined) | 87% (inactive)
56 | CC(=O)N1CCC(N(Cc2ccc(C)o2)C(=O)Nc2ccccc2F)CC1 | 85% (inactive)
57 | CCc1cccc(NC(=O)CSc2ncc3c(n2)-c2ccccc2N(Cc2ccccc2C)S3(=O)=O)c1 | 0% (active)
58 | Cc1cc(N2CCCCC2)nc2ccc(NC(=O)c3cccc(Cl)c3)cc12 | -2% (active)
59 | CCn1c(Cc2ccccc2)nnc1SCC(=O)N1CCCCC1C (centres undefined) | 116% (inactive)
60 | CCOc1ccc(CNC(=O)CSc2c3c(nc4ccc(Cl)cc24)CCCC3)cc1 | 84% (inactive)
61 | CCn1cc(/C=C(\NC(=O)c2ccccc2Cl)C(=O)NCCCn2ccnc2)c2ccccc21 | 121% (inactive)
62 | COc1ccc(-c2nc3scc(CCNS(=O)(=O)c4cccs4)n3n2)cc1 | 1% (active)
63 | CCCn1c2ccccc2c2cnn(CC(=O)NC(C)CC)c(=O)c21 (centres undefined) | 64% (inactive)
64 | CCOC(=O)c1ccccc1NC(=O)CSc1nc(=O)[nH]c2c1CCC2 | 77% (inactive)
65 | COc1ccc(OC)c(CNS(=O)(=O)c2c(C(=O)N3CCCCCC3)c(C)n(C)c2C)c1 | 135% (inactive)
66 | Cc1cn2c(=O)cc(COc3ccccc3NC(=O)c3ccc(Cl)cc3)nc2s1 | 85% (inactive)
67 | Fc1cccc(-c2nnn3c2nc(NC2CCCCC2)c2ccccc23)c1 | 85% (inactive)
68 | Cn1cc(S(=O)(=O)c2cccc(Cl)c2)c(=O)c2cc(F)c(N3CCN(c4ccc(F)cc4)CC3)cc21 | 81% (inactive)
69 | O=C(NCCc1nc2ccccc2n1Cc1ccc(Cl)cc1Cl)c1ccco1 | 76% (inactive)
70 | Cc1ccc2scc(N3CCN(c4ccccc4)CC3)c(=O)c2c1 | 74% (inactive)
71 | COc1ccccc1NC(=O)C1=C(C)Nc2c(C(=O)Nc3ccc(C)cc3)cnn2C1c1cccc(OC)c1OC (centres undefined) | 14% (active)
72 | CCc1ccc(-c2cn3c(n2)SCC3)cc1 | 111% (inactive)

Row | SMILES | survival
73 | COc1ccc(NCc2cc3cc4c(cc3n(CC(=O)Nc3cc(C)cc(C)c3)c2=O)OCO4)cc1 | 60% (inactive)
74 | Cc1cc(C)cc(-n2c(C)nc3cc(C(=O)NCc4ccc(F)cc4)ccc32)c1 | 138% (inactive)
75 | O=C(c1cc(-c2ccccc2)on1)N1CCCCC1 | 113% (inactive)
76 | O=C(Nc1cccc(OCc2cc(=O)n3ccccc3n2)c1)Nc1cccc(C(F)(F)F)c1 | -6% (active)
77 | Cc1cc(S(=O)(=O)Nc2ccc(O)c(Sc3nc4ccccc4s3)c2)ccc1Cl | -2% (active)
78 | Cn1cc(-c2cc3n(n2)CCC(=O)N3CCCC(=O)NCc2ccccc2)c2ccccc21 | 76% (inactive)
79 | Cc1nn(-c2nc(-c3ccc(F)cc3)cc(C(F)(F)F)n2)c(C)c1Cl | -2% (active)
80 | CCOc1ccc(CNC(=O)CCS(=O)(=O)c2cc3c4c(c2)CCN4C(=O)CC3)cc1 | 71% (inactive)
81 | CCOC(=O)c1c(NC(=O)c2noc3c2CC(C(C)(C)C)CC3)sc2c1CCCC2 (centres undefined) | 88% (inactive)
82 | CCC1CCCCN1CC(=O)N1CCCc2c1c(=O)oc1ccc(OCc3ccccc3)cc21 (centres undefined) | 3% (active)
83 | CC1CCCN(C(=O)c2cc3c(Cl)nc4ccccc4c3s2)C1 (centres undefined) | -2% (active)
84 | Cc1cccc(NC(=O)NCCn2c(=O)oc3ccc(C)cc32)c1 | 88% (inactive)
85 | COc1ccccc1NC(=O)C(=O)NCC(c1ccc2c(c1)OCO2)N1CCN(C)CC1 (centres undefined) | 81% (inactive)
86 | CC(C)Cn1c(/C=C/c2ccc(F)cc2)nc2ccccc21 | -12% (active)
87 | CCc1ccccc1N(CC)C(=O)c1cc2c(s1)-c1ccccc1OC2 | 9% (active)
88 | CCc1ccc(NC(=O)CN2C(=O)C3(SCC(=O)N3c3ccc(F)c(F)c3)c3ccccc32)cc1 (centres undefined) | 125% (inactive)
89 | Cc1ccc(C(=O)Nc2nnc(SCc3cc(=O)c4c(C)ccc(C)c4[nH]3)s2)cc1 | 93% (inactive)
90 | Cc1ccccc1CN1CCc2nc(N3CCN(c4ncccn4)CC3)ncc2C1 | 75% (inactive)
91 | Cc1ccc(NC(=O)CN2C(=O)C(C)(C)c3ccccc32)cc1 | 77% (inactive)
92 | CC(C)(C)CC(=O)NCC(c1ccc2c(c1)OCO2)N1CCOCC1 (centres undefined) | 73% (inactive)
93 | Fc1ccccc1Nc1ncnc2c1nc1n2CCCCC1 | 74% (inactive)
94 | COc1ccc(Cl)cc1NC(=O)C1CCN(c2ncnc3c2nc2n3CCCCC2)CC1 | 82% (inactive)

Source: PubChem BioAssay AID463173 (ICCB-Longwood Screening Facility, Harvard Medical School, 2010)
